From PubChem BioAssay come the findings set out here.

The nature of test [1]: sensitizers of A549 cells to miR-34 induction, primary screen, imaging, A549 dox-inducible miR-34, nuclei and caspase counts (AID 1347080). The following applies: A549 miR-34 inducible, Hoechst nuclei count, 48 h.
Test [2] in a line: survival rescue of mitochondrial mutant cells in low glucose, primary screen, MELAS cybrids, Rieske KO mouse fibroblasts, CellTiter-Glo (AID 1508586;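 active = mean z-score across replicates of 1.96 or higher in either the MELAS or the Rieske mutant cell line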;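 also: z relative to plate mean and SD of compound and empty wells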). A general note: Cellular ATP, detected with luciferase, serves as a proxy for viable cell number.
The mark [3] stands for this setting: stronger effect = lower value, cell number ratio, induced over uninduced.
[4] abbreviates: measured here: relative caspase fold change +Dox/-Dox.
[5] abbreviates: measured here: total cells with miR-34 induction, stronger effect = lower value.
The mark [6] stands for this setting: measured here: total cells without miR-34 induction.
Setting [7] is: MELAS cybrid survival, CellTiter-Glo 48 h, stronger effect = higher value.
Where [8] appears, read: Rieske KO mouse fibroblast survival, CellTiter-Glo 72 h.

Active and inactive are the calls of the source.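 The calls were made as follows, unless noted: active = compounds whose cell count with miR-34 switched on is under 0.7 times the count with it off; inactive = the rest.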
Also: test concentration not given here.

As for `C=C1C(=CC=C2CCC[C@]3(C)C(C(C)CCCC(C)(C)O)CC[C@@H]23)CC(O)CC1O` (some centres not stated), the fold change in test [1] (setting [3]) was 0.915 (inactive); in test [1] (setting [4]) it was 1.06. Also, the figures for the cell count in test [1] (setting [5]) and in test [1] (setting [6]) were 6550 and 7160, respectively. Also, the z-score in test [2] (setting [7]) was -0.468 (inactive); in test [2] (setting [8]) it was 0.543.

`Brc1ccc(C2CN3CCSC3=N2)cc1` (configuration not stated): the fold change is 0.957 (inactive) in test [1] (setting [3]) and 0.301 in test [1] (setting [4]). The cell count in test [1] (setting [5]) worked out at 9050; in test [1] (setting [6]) it was 9460. In addition, the values for the z-score in test [2] (setting [7]) and in test [2] (setting [8]) were -0.426 (inactive) and -0.0963, respectively.

In the case of `CC1C(=O)O[C@H]2C(O)C34C5CC(C(C)(C)C)C36C(O)C(=O)O[C@H]6O[C@]4(C(=O)O5)[C@@]12O` (some centres not stated), the fold change is 0.925 (inactive) in test [1] (setting [3]) and 1.45 in test [1] (setting [4]). Further, the values for the cell count in test [1] (setting [5]) and in test [1] (setting [6]) were 7630 and 8250, respectively. For the same compound, the figures for the z-score in test [2] (setting [7]) and in test [2] (setting [8]) were -0.353 (inactive) and -0.351, respectively.

In the case of `O=S(=O)(NCCNCC=Cc1ccc(Br)cc1)c1cccc2cnccc12`, the results for the fold change in test [1] (setting [3]) and in test [1] (setting [4]) were 0.834 (inactive) and 0.904, respectively. In addition, the cell count in test [1] (setting [5]) turned out to be 8100; in test [1] (setting [6]), 9710. The results for the z-score in test [2] (setting [7]) and in test [2] (setting [8]) were -0.305 (inactive) and 0.0221, respectively.

For the compound `CCOc1ccc2ccccc2c1C(=O)NC1C(=O)N2C(C(=O)O)C(C)(C)S[C@H]12` (some centres not stated), the fold change was 1.19 (inactive) in test [1] (setting [3]) and 0.989 in test [1] (setting [4]). Besides, the figures for the cell count in test [1] (setting [5]) and in test [1] (setting [6]) were 8800 and 7400, respectively. In addition, the z-score is -0.279 (inactive) in test [2] (setting [7]) and -0.179 in test [2] (setting [8]).

For `COCCCOc1cc(CC(CC(N)C(O)CC(C(=O)NCC(C)(C)C(N)=O)C(C)C)C(C)C)ccc1OC` (configuration not stated), the values for the fold change in test [1] (setting [3]) and in test [1] (setting [4]) were 0.942 (inactive) and 0.734, respectively. For the same compound, the cell count in test [1] (setting [5]) came to 7600; in test [1] (setting [6]), 8060. For the same compound, the z-score in test [2] (setting [7]) was 0.18 (inactive); in test [2] (setting [8]) it was -0.179.

Take `COc1cc2c(cc1O)CC[C@@H]1[C@H]2CC[C@]2(C)C(O)CC[C@@H]12` (some centres not stated): the fold change in test [1] (setting [3]) was 1.05 (inactive); in test [1] (setting [4]), 0.703. Further, the cell count in test [1] (setting [5]) was 1820; in test [1] (setting [6]) it was 1740. Moreover, the z-score was 1.32 (inactive) in test [2] (setting [7]) and 0.434 in test [2] (setting [8]).

Take `C#CCNC1CCc2ccccc21` (configuration not stated): the fold change in test [1] (setting [3]) was 1.01 (inactive); in test [1] (setting [4]), 0.344. The cell count came out at 8040 in test [1] (setting [5]) and 7960 in test [1] (setting [6]). Besides, the z-score was -0.195 (inactive) in test [2] (setting [7]) and -0.00726 in test [2] (setting [8]).

Regarding `CCC(CC)(NC(=O)C(C)C)C(=O)NC(CCCN=C(N)N)C(=O)NC1(C(=O)NC(c2ccc(F)cc2)c2ccc(F)cc2)CCCC1` (configuration not stated), the results for the fold change in test [1] (setting [3]) and in test [1] (setting [4]) were 0.936 (inactive) and 0.709, respectively. The cell count was 9110 in test [1] (setting [5]) and 9730 in test [1] (setting [6]). Further, the z-score was -0.415 (inactive) in test [2] (setting [7]) and -0.654 in test [2] (setting [8]).

For `Cn1nccc1-c1cc(C(=O)NCc2ccc(S(C)(=O)=O)cn2)c(=O)n(-c2cccc(C(F)(F)F)c2)c1`, the fold change was 0.851 (inactive) in test [1] (setting [3]) and 0.538 in test [1] (setting [4]). Besides, the cell count stood at 8120 in test [1] (setting [5]) and 9540 in test [1] (setting [6]). For the same compound, the z-score in test [2] (setting [7]) is -0.549 (inactive); in test [2] (setting [8]), 0.346.

As for `CC(O)[C@H]1C(=O)N2C(C(=O)OCOC(=O)C(C)(C)C)=C(SC3CN(C4=NCCS4)C3)C(C)[C@@H]12` (some centres not stated), the fold change in test [1] (setting [3]) is 0.943 (inactive); in test [1] (setting [4]), 0.543. Besides, the cell count in test [1] (setting [5]) was determined as 8990; in test [1] (setting [6]), 9530. Moreover, the z-score in test [2] (setting [7]) was -0.198 (inactive); in test [2] (setting [8]) it was -0.552.

Take `CC1(C)S[C@H]2C(NC(=O)C(N)c3ccccc3)C(=O)N2C1C(=O)O` (some centres not stated): the fold change is 0.913 (inactive) in test [1] (setting [3]) and 0.727 in test [1] (setting [4]). The cell count in test [1] (setting [5]) came to 8130; in test [1] (setting [6]), 8910. The z-score in test [2] (setting [7]) was -0.295 (inactive); in test [2] (setting [8]), -0.19.

On to `CCC1OC(=O)C(C)C(OC2C[C@@](C)(OC)C(O)C(C)O2)C(C)C(OC2OC(C)CC(N(C)C)C2O)[C@](C)(O)CC(C)C(=NOCOCCOC)C(C)C(O)[C@]1(C)O` (some centres not stated), for which the fold change in test [1] (setting [3]) was 0.909 (inactive); in test [1] (setting [4]) it was 0.933. For the same compound, the cell count in test [1] (setting [5]) was 9240; in test [1] (setting [6]) it was 10200. The z-score is -0.34 (inactive) in test [2] (setting [7]) and 0.815 in test [2] (setting [8]).

As for `COc1cc(OC)c(C=CS(=O)(=O)Cc2ccc(OC)c(NCC(=O)O)c2)c(OC)c1`, the values for the fold change in test [1] (setting [3]) and in test [1] (setting [4]) were 1.02 (inactive) and 0.641, respectively. The values for the cell count in test [1] (setting [5]) and in test [1] (setting [6]) were 1610 and 1580, respectively. In addition, the z-score in test [2] (setting [7]) is 0.468 (inactive); in test [2] (setting [8]) it was -0.375.

For the compound `O=CC(O)C(O)C(O)C(O)CO` (configuration not stated), the values for the fold change in test [1] (setting [3]) and in test [1] (setting [4]) were 0.892 (inactive) and 0.805, respectively. Further, the cell count was determined as 8030 in test [1] (setting [5]) and 9000 in test [1] (setting [6]). The z-score in test [2] (setting [7]) was -0.158 (inactive); in test [2] (setting [8]), -0.000567.

Take `O=C(NNc1nc2cc(F)ccc2n2cccc12)c1cnccn1`: the fold change in test [1] (setting [3]) is 0.939 (inactive); in test [1] (setting [4]) it was 0.345. For the same compound, the cell count in test [1] (setting [5]) worked out at 2180; in test [1] (setting [6]), 2330. Further, the z-score was 1.52 (inactive) in test [2] (setting [7]) and -2.55 in test [2] (setting [8]).

On to `O=C(OC1C[N+]2(CCCOc3ccccc3)CCC1CC2)C(O)(c1cccs1)c1cccs1` (configuration not stated), for which the fold change in test [1] (setting [3]) was 0.946 (inactive); in test [1] (setting [4]), 1.31. Moreover, the results for the cell count in test [1] (setting [5]) and in test [1] (setting [6]) were 8940 and 9450, respectively. For the same compound, the z-score in test [2] (setting [7]) was -0.202 (inactive); in test [2] (setting [8]) it was -0.179.

For `COC(=O)C=CC(=O)OC`, the fold change is 0.917 (inactive) in test [1] (setting [3]) and 0.928 in test [1] (setting [4]). Further, the cell count in test [1] (setting [5]) stood at 10100; in test [1] (setting [6]), 11000. The z-score in test [2] (setting [7]) was -0.336 (inactive); in test [2] (setting [8]), 0.844.

`CCC(C)(C)c1ccc(CC(C)CN2CC(C)OC(C)C2)cc1` (configuration not stated): the results for the fold change in test [1] (setting [3]) and in test [1] (setting [4]) were 0.944 (inactive) and 0.765, respectively. Also, the figures for the cell count in test [1] (setting [5]) and in test [1] (setting [6]) were 8210 and 8700, respectively. The z-score is -0.433 (inactive) in test [2] (setting [7]) and 0.477 in test [2] (setting [8]).

Consider `CC1(C)C(O[C@H]2OC(C(=O)O)C(O)C(O)C2O[C@@H]2OC(C(=O)O)C(O)C(O)C2O)CC[C@@]2(C)[C@H]3C(=O)C=C4[C@@H]5C[C@@](C)(C(=O)O)CC[C@]5(C)CC[C@@]4(C)[C@]3(C)CC[C@@H]12` (some centres not stated), for which the fold change was 0.946 (inactive) in test [1] (setting [3]) and 0.91 in test [1] (setting [4]). Moreover, the cell count in test [1] (setting [5]) turned out to be 7600; in test [1] (setting [6]) it was 8030. For the same compound, the results for the z-score in test [2] (setting [7]) and in test [2] (setting [8]) were -0.278 (inactive) and -0.114, respectively.

For `Cc1ccc(S(=O)(=O)C=CC#N)cc1`, the fold change in test [1] (setting [3]) is 0.909 (inactive); in test [1] (setting [4]), 0.678. For the same compound, the cell count in test [1] (setting [5]) was found to be 7140; in test [1] (setting [6]), 7850. The z-score in test [2] (setting [7]) is -0.499 (inactive); in test [2] (setting [8]) it was -0.608.

With `O=C(Nc1cc(C(F)(F)F)ccc1N1CCCCC1)c1ccncc1`, the fold change in test [1] (setting [3]) was 0.916 (inactive); in test [1] (setting [4]) it was 0.317. Further, the values for the cell count in test [1] (setting [5]) and in test [1] (setting [6]) were 7440 and 8120, respectively. Besides, the results for the z-score in test [2] (setting [7]) and in test [2] (setting [8]) were -0.391 (inactive) and 1.41, respectively.
